Source: PubChem BioAssay (NCATS)
Results filed as inconclusive are left out. The source made the active and inactive calls. Unless noted, calls follow the shape of the dose curve; as a rule, active = well fitted curve in the direction sought with a large enough effect; inconclusive = small, poorly fitted or top-dose-only effect, or another doubt; inactive = no such curve, though single readings can be large; an effect the other way counts as inactive or inconclusive.

Tests used:
[1] = target: Glucocorticoid receptor (Homo sapiens) (UniProt P04150); test: GR-GFP Redistribution (AID 450;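 active = compounds whose dose series gives a full or clear partial fitted curve of increased nuclear translocation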; also: potency is read from the fitted curve at half-maximal effect); conditions: U2OS GR-GFP nuclear translocation, laser cytometry, 2 h
Glucocorticoid receptor (Homo sapiens), sequence (P04150 whole entry, looked up, the tested form may be a part): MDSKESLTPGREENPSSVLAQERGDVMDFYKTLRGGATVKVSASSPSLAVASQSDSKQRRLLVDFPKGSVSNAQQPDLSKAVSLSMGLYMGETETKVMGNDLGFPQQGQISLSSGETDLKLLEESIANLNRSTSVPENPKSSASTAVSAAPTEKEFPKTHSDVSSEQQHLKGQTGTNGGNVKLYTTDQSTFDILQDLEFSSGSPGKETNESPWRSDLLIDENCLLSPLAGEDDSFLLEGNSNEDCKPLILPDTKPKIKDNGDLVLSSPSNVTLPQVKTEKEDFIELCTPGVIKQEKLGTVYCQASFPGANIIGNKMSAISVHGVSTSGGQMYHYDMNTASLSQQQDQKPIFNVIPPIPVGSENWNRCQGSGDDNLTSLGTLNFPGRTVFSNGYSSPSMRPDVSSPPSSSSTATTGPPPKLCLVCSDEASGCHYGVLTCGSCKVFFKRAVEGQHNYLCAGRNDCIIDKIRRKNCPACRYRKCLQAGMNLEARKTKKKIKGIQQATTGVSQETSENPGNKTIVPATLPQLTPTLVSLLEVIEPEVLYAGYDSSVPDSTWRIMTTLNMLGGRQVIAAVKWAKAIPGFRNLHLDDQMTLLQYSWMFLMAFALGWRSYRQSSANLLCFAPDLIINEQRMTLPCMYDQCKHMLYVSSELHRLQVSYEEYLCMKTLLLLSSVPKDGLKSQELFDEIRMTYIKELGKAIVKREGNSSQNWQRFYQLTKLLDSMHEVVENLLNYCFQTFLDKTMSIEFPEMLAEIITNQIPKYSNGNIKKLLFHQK

[2] = target: Glucocorticoid receptor (Homo sapiens) (UniProt P04150); test: GR-EFC Redistribution (AID 451; calls by dose curve; also: potency is read from the fitted curve at half-maximal effect); conditions: CHO-K1 GR-EFC translocation, beta-gal luminescence, 2 h
How it was run: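 CHO-K1 cells stably expressing nuclear-localized β-gal enzyme acceptor and GR fused C-terminally to the enzyme donor fragment; ligand-driven nuclear translocation restores β-gal by complementation. Compounds titrated up to 46 uM final, 2 h at 37 °C; luminescence read.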

[3] = target: Mitogen-activated protein kinase 10 (Mus musculus) (UniProt Q61831); test: JNK3 AlphaScreen Assay (AID 530; active = well fitted curve in either direction with a large enough effect, not every such curve was filed as active;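 also: kinase came from lysate of stimulated human HepG2 cells; signal reports phosphorylation of biotinylated GST-cJun 1-79 at Ser73 with 10 µM ATP; % is scaled to controls: 0 for no effect and ±100 for the full control effect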); conditions: JNK3 lysate, c-Jun phosphorylation; series mostly up to 57.1 µM
How it was run: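 Biotinylated GST-cJun(1-79) served as substrate for JNK3 in HepG2 lysates stimulated with IL-1beta and TNF-alpha. ATP was 10 uM final, pH 7.6. Ser73 phosphorylation was quantified by AlphaScreen (680 nm excitation).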

[4] = target: 3',5'-cyclic-AMP phosphodiesterase 4B (Homo sapiens) (UniProt Q07343); test: qHTS Assay for Inhibitors of PDE-IV (AID 607; active = well fitted activation curve with a large enough effect in the main read-out, with a control signal flat, not every such curve was filed as active; also: % of control where 0% means no effect); conditions: HEK293 ACTOne CNG channel cells, membrane potential fluorescence; series mostly up to 22.9 µM
3',5'-cyclic-AMP phosphodiesterase 4B (Homo sapiens), sequence (Q07343 whole entry, looked up): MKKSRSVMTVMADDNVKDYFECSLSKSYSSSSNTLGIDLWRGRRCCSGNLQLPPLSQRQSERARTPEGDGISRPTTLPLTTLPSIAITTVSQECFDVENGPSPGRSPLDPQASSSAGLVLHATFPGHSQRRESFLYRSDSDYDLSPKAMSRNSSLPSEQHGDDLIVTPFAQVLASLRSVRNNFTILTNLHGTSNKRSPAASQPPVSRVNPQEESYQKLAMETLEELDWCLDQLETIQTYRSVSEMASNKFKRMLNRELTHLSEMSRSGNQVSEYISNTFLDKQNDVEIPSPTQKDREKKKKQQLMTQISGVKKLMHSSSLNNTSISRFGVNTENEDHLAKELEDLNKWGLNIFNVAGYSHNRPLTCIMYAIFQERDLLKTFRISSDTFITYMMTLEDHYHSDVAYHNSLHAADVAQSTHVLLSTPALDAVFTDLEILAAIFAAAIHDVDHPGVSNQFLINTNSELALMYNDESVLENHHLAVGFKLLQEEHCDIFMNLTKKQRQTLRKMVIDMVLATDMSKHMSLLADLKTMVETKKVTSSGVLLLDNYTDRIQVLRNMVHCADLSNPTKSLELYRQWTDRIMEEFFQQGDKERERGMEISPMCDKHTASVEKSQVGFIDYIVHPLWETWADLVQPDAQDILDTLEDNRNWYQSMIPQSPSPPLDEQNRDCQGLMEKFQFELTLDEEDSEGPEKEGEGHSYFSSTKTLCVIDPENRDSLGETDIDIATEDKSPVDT
How it was run: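 ACTOne HEK293 cells carry a modified cAMP-gated CNG channel and express endogenous PDE4; plated 1000 cells/well, compounds up to 22.9 uM final. Membrane-potential dye fluorescence (ex 535/em 590) was read; parental cells received 10 uM forskolin + 100 uM RO 20-1724.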

[5] = target: Ubiquitin carboxyl-terminal hydrolase 1 (Homo sapiens) (UniProt O94782); test: Inhibitors of USP1/UAF1: Pilot qHTS (AID 504865); conditions: purified USP1/UAF1, Ub-rhodamine cleavage fluorescence; series mostly up to 114 µM; also: nearly all actives have a fitted effect of over 35% in size; also: potency is read from the fitted curve at half-maximal effect;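 as to activity change, negative = inhibition: rhodamine fluorescence freed from ubiquitin-rhodamine substrate followed over time; top concentration of the series differs between compounds; % is scaled to controls: 0 for no effect and ±100 for the full control effect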
Ubiquitin carboxyl-terminal hydrolase 1 (Homo sapiens), sequence (O94782 whole entry, looked up): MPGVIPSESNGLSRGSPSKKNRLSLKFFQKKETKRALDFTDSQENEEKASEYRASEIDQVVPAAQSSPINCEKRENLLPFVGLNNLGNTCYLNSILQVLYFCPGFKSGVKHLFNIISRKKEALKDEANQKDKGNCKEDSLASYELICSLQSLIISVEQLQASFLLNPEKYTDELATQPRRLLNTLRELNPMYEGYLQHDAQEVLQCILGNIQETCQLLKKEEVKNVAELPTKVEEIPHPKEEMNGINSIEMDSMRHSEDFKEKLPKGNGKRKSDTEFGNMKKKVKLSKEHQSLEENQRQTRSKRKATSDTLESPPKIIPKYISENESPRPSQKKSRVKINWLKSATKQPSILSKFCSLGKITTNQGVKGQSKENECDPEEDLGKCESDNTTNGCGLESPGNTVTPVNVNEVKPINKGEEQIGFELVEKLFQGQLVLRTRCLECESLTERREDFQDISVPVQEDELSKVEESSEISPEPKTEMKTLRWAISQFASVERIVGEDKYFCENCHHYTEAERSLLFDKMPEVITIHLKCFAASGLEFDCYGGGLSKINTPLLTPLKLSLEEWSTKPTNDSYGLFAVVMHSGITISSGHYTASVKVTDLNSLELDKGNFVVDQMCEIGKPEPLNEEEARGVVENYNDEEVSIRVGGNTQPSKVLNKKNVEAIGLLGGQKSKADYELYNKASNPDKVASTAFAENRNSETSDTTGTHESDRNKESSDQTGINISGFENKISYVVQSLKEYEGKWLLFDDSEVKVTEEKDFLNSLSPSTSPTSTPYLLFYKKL
How it was run: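 1nM USP1/UAF1 + cpd, 15 min RT; start w/ Ub-Rho 150nM final; kinetic FL 480/540 nm, 6 reads q60 s. Buffer 50mM HEPES pH 7.8, 0.5mM EDTA, 1mM TCEP, 0.01% Tween-20, 0.1 mg/ml BSA.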

[6] = target: DNA dC->dU-editing enzyme APOBEC-3G (Homo sapiens) (UniProt Q9HC16); test: qHTS for inhibitors of Vif-A3G interactions: Validation (AID 588379); conditions: Vif-A3G protein interaction assay; series mostly up to 46.1 µM; also: 0% is about no effect
DNA dC->dU-editing enzyme APOBEC-3G (Homo sapiens), sequence (Q9HC16 whole entry, looked up): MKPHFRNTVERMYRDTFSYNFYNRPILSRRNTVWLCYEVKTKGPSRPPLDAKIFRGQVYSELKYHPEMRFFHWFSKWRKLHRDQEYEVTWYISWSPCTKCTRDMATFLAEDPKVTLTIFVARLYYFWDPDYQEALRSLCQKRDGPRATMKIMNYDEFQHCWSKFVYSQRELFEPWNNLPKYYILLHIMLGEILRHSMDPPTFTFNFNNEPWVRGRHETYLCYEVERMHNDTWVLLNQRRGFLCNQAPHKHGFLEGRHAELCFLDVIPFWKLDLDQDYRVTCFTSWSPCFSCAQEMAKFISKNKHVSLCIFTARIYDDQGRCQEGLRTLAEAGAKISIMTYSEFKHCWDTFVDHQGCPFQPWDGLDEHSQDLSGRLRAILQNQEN
How it was run: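 Yellow fluorescence (Ex 488, Em 500-530) of Vif-coexpressing HeLa A3G-eYFP cells, scanned by Acumen cytometer, reports blocked A3G degradation. Cells plated at 700/well overnight at 37 deg C before compound addition, then a further overnight compound incubation at 37 deg C.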

[7] = system: Zika virus NS2B-NS3 protease; test: Primary screen GU AMC qHTS for Zika virus inhibitors (AID 1347154); conditions: Zika NS2B-NS3 unlinked protease, AMC fluorogenic substrate; series mostly up to 54.1 µM; also: nearly all actives have a fitted effect of over 70% in size; also: potency is read from the fitted curve at half-maximal effect;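 as to activity change, negative = inhibition: 0% = no-inhibitor control and -100% = no-enzyme control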
How it was run: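 Unlinked Zika NS2B hydrophilic domain/NS3 protease domain noncovalent complex (25 nM final) in 10 mM Tris-HCl pH 8.0, 0.01% Tween 20, with AMC peptide substrate. Fluorescence (ex 340, em 450 nm) change over 15 min, room temperature; percent inhibition fitted to 4-parameter Hill equation.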

[8] = Confirmatory screen GU Rhodamine qHTS for Zika virus inhibitors qHTS (AID 1347157); conditions: purified enzyme assay, Rhodamine110 substrate fluorescence, 15 min; series mostly up to 114 µM; also: nearly all actives have a fitted effect of over 70% in size; also: potency is read from the fitted curve at half-maximal effect;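 as to activity change, negative = inhibition: plate controls were no-inhibitor wells for no effect and no-enzyme wells for full effect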
How it was run: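 Percent inhibition derives from the 15-min fluorescence change (ex 480, em 540 nm), normalized to no-enzyme and no-inhibitor wells. Reactions contained 25 nM NS2B-NS3 complex and 1.5 microM substrate in 10 mM Tris-HCl pH 8.0.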

[9] = target: Cytochrome P450 1A2 (Homo sapiens) (UniProt P05177); test: p450-cyp1a2 (AID 410; calls by dose curve; also: potency is read from the fitted curve at half-maximal effect); conditions: recombinant CYP1A2, luciferin-ME demethylation, luminescence; series mostly up to 57 µM
Cytochrome P450 1A2 (Homo sapiens), sequence (P05177 whole entry, looked up): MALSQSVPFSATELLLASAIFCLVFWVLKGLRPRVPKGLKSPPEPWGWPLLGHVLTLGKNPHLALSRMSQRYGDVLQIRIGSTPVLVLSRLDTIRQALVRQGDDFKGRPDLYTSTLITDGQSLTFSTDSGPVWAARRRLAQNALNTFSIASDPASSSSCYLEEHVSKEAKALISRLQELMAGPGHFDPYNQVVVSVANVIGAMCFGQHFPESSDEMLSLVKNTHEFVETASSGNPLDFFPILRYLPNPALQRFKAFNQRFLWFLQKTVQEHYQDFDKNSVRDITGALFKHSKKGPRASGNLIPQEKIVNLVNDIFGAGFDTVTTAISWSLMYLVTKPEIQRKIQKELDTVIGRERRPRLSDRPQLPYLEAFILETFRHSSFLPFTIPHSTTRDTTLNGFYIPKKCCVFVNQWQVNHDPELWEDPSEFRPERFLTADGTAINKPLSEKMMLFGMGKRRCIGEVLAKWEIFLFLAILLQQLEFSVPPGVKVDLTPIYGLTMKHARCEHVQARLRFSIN
How it was run: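 20nM CYP1A2, 100uM Luciferin-ME (=Km), 100mM KPO4; cpd 10 min RT; +NADPH regen, 60 min RT; stop/detect 20 min; luminescence. Normalized to furafylline 57 uM = full inhibition.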

[10] = target: Guanine nucleotide-binding protein G(i) subunit alpha-1 (Homo sapiens) (UniProt P63096); test: qHTS Assay for Inhibitors of RGS12 GoLoco Motif Activity (Green Fluorophore) (AID 879); conditions: Galphai1/FITC-RGS12 GoLoco peptide, fluorescence polarization; series mostly up to 57.1 µM;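 also: 0% = labeled peptide with Gαi1 and full inhibition = labeled peptide alone without protein; negative values mean loss of peptide binding seen as reduced polarization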
Guanine nucleotide-binding protein G(i) subunit alpha-1 (Homo sapiens), sequence (P63096 whole entry, looked up): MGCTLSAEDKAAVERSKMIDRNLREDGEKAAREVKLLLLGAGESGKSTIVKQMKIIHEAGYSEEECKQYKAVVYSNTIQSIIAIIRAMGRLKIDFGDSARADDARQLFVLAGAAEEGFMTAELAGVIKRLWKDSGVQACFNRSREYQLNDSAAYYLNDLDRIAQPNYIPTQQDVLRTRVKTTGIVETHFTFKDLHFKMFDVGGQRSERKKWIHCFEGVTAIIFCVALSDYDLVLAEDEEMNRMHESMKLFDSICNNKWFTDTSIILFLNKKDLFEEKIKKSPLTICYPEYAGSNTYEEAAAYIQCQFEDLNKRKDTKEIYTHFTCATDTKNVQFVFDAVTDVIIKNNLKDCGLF
How it was run: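 A drop in FITC polarization marked displacement of the FITC-tagged RGS12 GoLoco peptide (10 nM) from Gαi1 (50 nM). Compounds were incubated 10 min at room temperature in Tris pH 7.5 buffer containing 150 mM NaCl, 0.1 mM GDP and 0.05% NP40; unlabeled peptide titration served as control.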

[11] = target: Cytochrome P450 3A4 (Homo sapiens) (UniProt P08684); test: qHTS Assay for Inhibitors and Substrates of Cytochrome P450 3A4 (AID 884); conditions: recombinant CYP3A4, Luciferin-PPXE luminescence; series mostly up to 57.1 µM; also: % is scaled to controls: 0 for no effect and ±100 for the full control effect; nearly all actives have a fitted effect of over 50% in size
Cytochrome P450 3A4 (Homo sapiens), sequence (P08684 whole entry, looked up): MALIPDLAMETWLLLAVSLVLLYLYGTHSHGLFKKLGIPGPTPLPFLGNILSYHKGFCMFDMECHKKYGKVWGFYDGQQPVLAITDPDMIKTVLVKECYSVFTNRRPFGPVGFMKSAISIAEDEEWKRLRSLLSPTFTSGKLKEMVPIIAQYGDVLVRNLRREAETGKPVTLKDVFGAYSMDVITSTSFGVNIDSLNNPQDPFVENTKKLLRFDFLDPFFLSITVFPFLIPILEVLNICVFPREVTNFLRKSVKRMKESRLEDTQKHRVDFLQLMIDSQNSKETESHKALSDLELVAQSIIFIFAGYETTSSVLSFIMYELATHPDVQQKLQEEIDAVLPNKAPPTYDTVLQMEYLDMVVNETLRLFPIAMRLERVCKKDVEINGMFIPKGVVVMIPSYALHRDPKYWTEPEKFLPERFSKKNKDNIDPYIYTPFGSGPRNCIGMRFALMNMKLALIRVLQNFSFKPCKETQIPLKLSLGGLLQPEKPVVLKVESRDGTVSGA
How it was run: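 Luminescent readout of luciferin produced by CYP3A4 (20 nM) dealkylation of Luciferin-PPXE, 25 uM (its KM). NADPH-driven reaction ran 60 min at RT after 10 min compound preincubation; data scaled to 57 uM ketoconazole as 100% inhibition.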

[12] = qHTS Assay for Identification of Small Molecule Antagonists for NFkB Signaling Pathway (AID 895; active = well fitted inhibition curve with a large enough effect in the signal ratio, with a control signal flat, not every such curve was filed as active; the % refers to the signal ratio; also: % is scaled to controls: 0 for no effect and ±100 for the full control effect); conditions: NFkB beta-lactamase reporter cells, FRET ratio 460/530, stimulated with 10 pM TNF alpha; series mostly up to 38.3 µM
How it was run: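 NFkB-bla ME-180 cervical carcinoma cells with beta-lactamase reporter under NFkB response element; compounds added, then TNF alpha at 10 pM final (EC50), 5 h at 37 C. LiveBLAzer substrate 2 h, room temperature; emission 460/530 nm at 405 nm excitation.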

[13] = qHTS Assay for Identification of Small Molecule Antagonists for Thrombopoietin (TPO) Signaling Pathway (AID 918); conditions: TPO-dependent cell signaling reporter, antagonist mode; also: potency is read from the fitted curve at half-maximal effect; nearly all actives have a fitted effect of over 60% in size
How it was run: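 Luminescence read-out: GPIIb-promoter luciferase in Ba/F3 cells carrying human TPO receptor. Compounds added with 26 pM TPO (EC50), 24 hrs, 37 C, 5% CO2; cells deprived of IL-3 overnight beforehand. Inhibition of signal scored.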

[14] = target: Muscarinic acetylcholine receptor M1 (Rattus norvegicus) (UniProt P08482); test: qHTS Assay for Antagonists of Acetylcholine Muscarinic M1 Receptor: Kinetic Measurement of Intracellular Calcium Response (AID 943); conditions: M1-expressing cells, kinetic intracellular calcium fluorescence; series mostly up to 35.3 µM;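 also: Fluo-4 calcium signal as peak divided by basal fluorescence over 4 min; nearly all actives have a fitted effect of over 75% in size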
Muscarinic acetylcholine receptor M1 (Rattus norvegicus), sequence (P08482 whole entry, looked up): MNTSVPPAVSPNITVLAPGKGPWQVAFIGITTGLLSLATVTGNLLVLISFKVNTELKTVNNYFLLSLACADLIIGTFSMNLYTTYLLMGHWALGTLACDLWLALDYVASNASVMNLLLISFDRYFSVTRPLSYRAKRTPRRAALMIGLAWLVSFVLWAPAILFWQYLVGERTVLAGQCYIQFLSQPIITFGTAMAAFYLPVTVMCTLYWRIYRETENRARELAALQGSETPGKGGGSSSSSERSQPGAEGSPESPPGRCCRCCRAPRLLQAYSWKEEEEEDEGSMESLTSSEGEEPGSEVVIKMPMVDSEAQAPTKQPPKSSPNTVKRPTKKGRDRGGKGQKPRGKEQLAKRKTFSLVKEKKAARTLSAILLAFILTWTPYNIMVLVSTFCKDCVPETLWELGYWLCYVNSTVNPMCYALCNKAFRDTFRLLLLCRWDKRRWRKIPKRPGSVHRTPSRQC
How it was run: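 Read-out: peak over basal Fluo-4 fluorescence, kinetic at 1 Hz for 4 min after EC80 carbachol (100 nM final). Rat M1-CHO cells, dye loaded 1 h at 37C, compound added 10 min before agonist.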

[15] = target: Pyruvate kinase (Leishmania mexicana) (UniProt Q27686); test: qHTS Validation Assay for Inhibitors of Leishmania Mexicana Pyruvate Kinase (AID 945);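 also: 0% = DMSO only neutral control wells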; conditions: purified L. mexicana pyruvate kinase, enzyme activity, E451W mutant enzyme; series mostly up to 57.5 µM
Pyruvate kinase (Leishmania mexicana), sequence (Q27686 2-499 E452W): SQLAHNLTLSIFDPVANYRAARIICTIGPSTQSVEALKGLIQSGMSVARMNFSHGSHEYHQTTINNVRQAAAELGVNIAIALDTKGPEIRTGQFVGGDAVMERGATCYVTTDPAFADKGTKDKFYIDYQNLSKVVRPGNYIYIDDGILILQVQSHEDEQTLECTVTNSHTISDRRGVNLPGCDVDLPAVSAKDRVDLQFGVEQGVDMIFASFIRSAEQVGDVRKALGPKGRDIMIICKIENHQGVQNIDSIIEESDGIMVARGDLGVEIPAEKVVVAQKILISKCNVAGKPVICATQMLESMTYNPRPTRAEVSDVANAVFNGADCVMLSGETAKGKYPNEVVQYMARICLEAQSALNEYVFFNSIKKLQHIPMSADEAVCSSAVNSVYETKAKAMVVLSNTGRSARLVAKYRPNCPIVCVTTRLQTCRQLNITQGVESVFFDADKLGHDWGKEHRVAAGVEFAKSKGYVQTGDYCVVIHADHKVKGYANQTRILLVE
How it was run: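 The enzyme is a highly purified E451W mutant of LmPYK used at 0.2 nM. It converts 0.5 mM PEP and 0.1 mM ADP over 1 h at room temperature; product ATP is quantified by luciferase luminescence relative to DMSO controls.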

[16] = target: alpha-glucosidase (Oryza sativa, rice) (UniProt Q653V4); test: Counterscreen for Glucocerebrosidase Inhibitors: qHTS Assay for Rice alpha-Glucosidase at pH 5.0 (AID 997); conditions: rice alpha-glucosidase enzyme activity; series mostly up to 76.9 µM;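 also: 0% = full activity with enzyme and -100% = basal without enzyme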
How it was run: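 Endpoint fluorogenic assay at pH 5.0: compounds (0.7 nM to 77 uM) titrated against 4 nM rice enzyme and 400 uM 4-MU-alpha-glucoside for 20 min at room temperature; NaOH/glycine stop, read ex 365/em 440 nm, Hill-fitted AC50.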

[17] = Confirmatory screen NINDS Rhodamine qHTS for Zika virus inhibitors (AID 1347161); conditions: purified enzyme assay, Rhodamine110 substrate fluorescence, 15 min; series mostly up to 114 µM; also: nearly all actives have a fitted effect of over 60% in size; also: potency is read from the fitted curve at half-maximal effect;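 as to activity change, negative = inhibition: purified Zika NS2B-NS3 protease with linked NS2B cofactor domain and Rhodamine110 peptide substrate; plate controls were no-inhibitor control for no effect and no-enzyme control for full effect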
How it was run: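 Aprotinin served as in-plate control. Conditions: 25 nM linked NS2B-NS3, pH 8.0 Tris buffer, titrated compounds, 15 min preincubation and 15 min reaction with 1.5 microM Rhod110 substrate at room temperature.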

[18] = system: Zika virus NS2B-NS3 protease (linked); test: 384 well plate NINDS AMC confirmatory qHTS for Zika virus inhibitors (AID 1347163); conditions: Recombinant NS2B-NS3 protease, Ac-VKTGKR-AMC fluorescence; series mostly up to 1 mM; also: nearly all actives have a fitted effect of over 50% in size; also: potency is read from the fitted curve at half-maximal effect;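 as to activity change, negative = inhibition: linked protease at 5 30 or 60 nM final depending on run; fluorescence of AMC released from Ac-VKTGKR-AMC peptide cleaved by the protease; top concentration of the series differs between compounds; 0% = no-inhibitor control and -100% = no-enzyme control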
How it was run: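 Enzyme (5, 30 or 60 nM final) first met test compounds for ~15 min. The AMC-tagged peptide Ac-VKTGKR-AMC followed at 30 microM. Fluorescence was then recorded at 25 min and scaled against no-enzyme and no-inhibitor wells.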

[19] = system: Zika virus NS2B-NS3 protease (linked construct); test: 384 well plate NINDS Rhodamine confirmatory qHTS for Zika virus inhibitors (AID 1347164); conditions: rhodamine-110 peptide substrate fluorescence; series mostly up to 1 mM;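 also: fluorescence from protease cleavage of Ac-LKRR-rhodamine 110 substrate; nearly all actives have a fitted effect of over 65% in size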; also: potency is read from the fitted curve at half-maximal effect;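 as to activity change, negative = inhibition: top concentration of the series differs between compounds; plate controls were no-inhibitor control for no effect and no-enzyme control for full effect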
How it was run: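 Fluorescence read at ex 485 nm/em 538 nm, 25 min after adding 10 microM Ac-LKRR-Rd substrate at room temperature in the dark; signal normalized to no-enzyme and no-inhibitor controls. Enzyme final 5, 30 or 60 nM; compounds, ~15 min preincubation.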

[20] = qHTS Assay for Lipid Storage Modulators (AID 1519; calls by dose curve; as to activity change, negative = inhibition: % is scaled to controls: 0 for no effect and ±100 for the full control effect); conditions: Drosophila S3 cells, BODIPY lipid droplet/cell ratio, laser cytometry, cells loaded with oleic acid
How it was run: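 Cells seeded at 5,000 per well were treated with compounds over a concentration series and loaded with oleic acid (400 uM, as added). Lipid droplet fluorescence (488 nm excitation, 500-530 nm channel) was read by laser-scanning cytometry and normalized to 20 uM Triacsin C.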

[21] = ZIKV-mCherry secondary qHTS for Zika virus inhibitors (AID 1347158); conditions: Vero cells, ZIKV-mCherry infection imaging, 48-72 h; series mostly up to 49.2 µM; also: top concentration of the series differs between compounds
How it was run: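 Read-out is percent infection: mCherry-positive Vero cells (nuclear-proximal intensity >450 RFU, 3 SD above negative controls) counted by high-content imaging of Hoechst-stained, PFA-fixed wells after 48-72 h with ZIKV-mCherry at MOI 1 and compound.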

[22] = Tertiary RLuc qRT-PCR qHTS assay for Zika virus inhibitors (AID 1347169); conditions: infected Vero cells, reporter luminescence, 48-72 h; series mostly up to 1.74 µM; also: top concentration of the series differs between compounds; % is scaled to controls: 0 for no effect and ±100 for the full control effect; nearly all actives have a fitted effect of over 55% in size
How it was run: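 Luminescence read-out: live-cell Renilla luciferase substrate applied to infected Vero cells, signal measured after 1-1.5 hrs. Cells had received compound before ZIKV-RLuc (Cambodian strain, MOI 1-2) infection and were incubated 48-72 hrs at 37 degrees C.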

Cc1c[nH]c(=O)n(CCCN2CCN(c3ccccc3OCC(F)(F)F)CC2)c1=O
inactive: Potency [1] > 46 µM | Potency [2] > 46 µM | Potency [3] | Potency [4] | Potency [5] | Potency [6] | Potency [7]

O=C(/C=C\c1ccc(O)c(O)c1)O[C@@H](Cc1ccc(O)c(O)c1)C(=O)O
active: Potency [7] 4.74 µM
inactive: Potency [1] > 46 µM | Potency [2] > 46 µM | Potency [6]

CCCCN1CCC[C@@H]1CNC(=O)c1cc(C#N)c2ccccc2c1OC
inactive: Potency [1] > 46 µM | Potency [2] > 46 µM | Potency [3] | Potency [5] | Potency [6] | Potency [7]

COc1ccc([N+](=O)[O-])c2c1CCN2C(=O)CC[C@H](N)C(=O)O
active: Potency [1] 4.81 µM
inactive: Potency [2] > 46 µM | Potency [3] | Potency [4] | Potency [5] | Potency [6] | Potency [7]

CCc1nn2c(=O)cc(COC(=O)c3ccccc3NC(=O)c3ccc(C(C)(C)C)cc3)nc2s1
inactive: Potency [8]

C[C@@]12CC[C@@H]3c4ccc(O)cc4C[C@H](CCCCCCCCCS(=O)CCCC(F)(F)C(F)(F)F)[C@H]3[C@@H]1CC[C@@H]2O (some centres not stated)
inactive: Potency [1] > 46 µM | Potency [2] > 46 µM | Potency [3] | Potency [4] | Potency [6] | Potency [7]

CCCCCCCCCCCCC/C=C\[C@@H](O)[C@@H](N)CO
inactive: Potency [2] > 46 µM | Potency [4] | outcome [10] | Potency [11] | Potency [12] | Potency [14] | Potency [15] | outcome [16] | Potency [6] | Potency [7]
active: Potency [9] 15.8 µM | Potency [13] 10 µM | Potency [5] 50.1 µM

CCS(=O)(=O)c1cccc(C(=O)Nc2ccc(-c3nc4ccccc4s3)c(O)c2)c1
inactive: Potency [18]
active: Potency [8] 25.1 µM | Potency [17] 15.8 µM | Potency [19] 14.1 µM

CCOC(=O)c1ccc(CN(Cc2ccccc2C)S(=O)(=O)c2ccc(F)c(C(=O)Nc3cccc(OC)c3)c2)cc1
inactive: Potency [8] | Potency [17]

CCCc1nn2c(=O)cc(COC(=O)c3ccccc3NC(=O)c3ccc(Cl)cc3)nc2s1
inactive: Potency [8] | Potency [17]

O=C(OC1Cc2c(O)cc(O)cc2OC1c1cc(O)c(=O)c2c(O)c(O)cc(C3Oc4cc(O)cc(O)c4CC3OC(=O)c3cc(O)c(O)c(O)c3)c2c1)c1cc(O)c(O)c(O)c1 (configuration not stated)
active: Potency [8] 5.01 µM | Potency [18] 2.24 µM
inactive: activity change, negative = inhibition ([20]; at 57.5 µM (top of the series)) 15% | Potency [21] | Potency [19]
7.68%: max response ([20]; measured here: lipid channel max response)
-10.5%: max response ([20]; measured here: cell count channel max response)

COc1ccc(S(=O)(=O)c2c(Nc3ccc(C)cc3)sc(C(=O)c3ccc4c(c3)OCO4)c2N)cc1
inactive: Potency [8] | Potency [17] | Potency [22]
